Out of some 48,000 compounds screened, about 13,000 (27%) showed an effect of 50% or more. Some of the results follow.
Test system: Wolbachia pipientis
Test: Anti-Wolbachia Cell-Based Screen
Type: functional
Design: scale not given: in the data most compounds retested in dose-response had high values
Details: 5 µM

SMILES	Percent Effect
CN(Cc1nc(Cc2ccccc2F)no1)CC1Cc2ccccc2O1 (centres undefined)	1.647%
CCC(CO)N(Cc1ccsc1)Cc1cccc(O)c1 (centres undefined)	4.07%
COc1ccccc1NC(=O)NCc1cn[nH]c1	15.69%
CCC(c1ccccc1)N1CCN(C(=O)c2cc(C(N)=O)c[nH]2)CC1 (centres undefined)	-8.4%
c1ccc2c(c1)CC(N1CCCC(NCc3cccc4nonc34)C1)C2 (centres undefined)	-10.52%
CN(C)C(C)(C)CNCc1cn(C)nc1-c1cccnc1.Cl	8.677%
O=C(c1cc2ccccc2s1)N1CCC(C(=O)O)(n2cccn2)CC1	-13.71%
COc1ccc(C(C)N2CCC(CO)CC2)cc1Cl (centres undefined)	2.465%
O=C1CCCCN1CCC(=O)N1CCCCC1c1ccc(F)cc1 (centres undefined)	-7.872%
Cc1ccc(CCNc2ncnc3sc4c(c23)CCNC4)o1	6.04%
CSc1nccc(N2C[C@@H](CN3CCCCC3)[C@@H](CO)C2)n1	104.9%
CNC(=O)[C@@H]1C[C@H]2CN(Cc3ccc(C)o3)C[C@H]2N1C(C)=O	14.16%
CC1CCCN(c2nccn3c(=O)[nH]nc23)C1 (centres undefined)	119.4%
CN1CCCCC12CCN(c1nncs1)CC2.O=C(O)C(F)(F)F	-22.78%
Cc1ccc(-c2cn[nH]c2C2CCCN(c3cnccn3)C2)cc1 (centres undefined)	-26.5%
O=C1NCCN1C1CCN(Cc2coc(-c3ccccc3)n2)CC1	93.32%
CC(c1nc(C2CC2)no1)N1CCN(Cc2nnc(C3CC3)o2)CC1 (centres undefined)	142.3%

SMILES	Percent Effect
CC(NC(=O)NCCc1cnn(C)c1)c1ccc(Cl)s1 (centres undefined)	7.772%
Cc1cc(C)n(CC2CCCN2C(=O)c2cccnc2N(C)C)n1 (centres undefined)	118%
CN(C)Cc1ccc(C2CCCCN2C(=O)c2cc(=O)[nH]c(=O)[nH]2)cc1 (centres undefined)	-0.1381%
Cn1ccnc1CN1CCCN(C(=O)c2ccc3ccccc3c2)CC1	100.6%
CC(C)N1CCCC(c2cc(C(F)(F)F)nc3nccn23)C1 (centres undefined)	97.97%
O=C(O)C(F)(F)F.O=C(c1cscn1)N1C[C@H]2CCCC(OCc3cccnc3)[C@H]2C1 (some centres undefined)	-12.9%
c1cc(-c2cc(C3CCN(Cc4cncnc4)C3)ccn2)ccn1 (centres undefined)	-7.458%
O=C(O)C(F)(F)F.O=C([C@H]1C[C@@H]2[C@@H](C1)OCCN2CC1CC1)N1CCCC1	-8.225%
CCC1=N[C@@]2(CC[C@@H]3CN(Cc4ccc(C)cc4)C[C@@H]32)C(=O)N1C.O=C(O)C(F)(F)F	81.5%
c1ccc2nc(N3CCCC3)c(NCc3nnc4n3CCC4)nc2c1	-27.33%
Cc1ccc(=O)n(CC2(O)CCN(Cc3cnc(N(C)C)nc3)CC2)n1	82.15%
CC(O)c1cn(CC2CCN(C(=O)c3cscn3)CC2)nn1 (centres undefined)	-31.81%
COC(CNC(=O)CNC(=O)c1ccccc1)c1cccc(Cl)c1 (centres undefined)	-36.87%
COc1cc(N2C[C@@H]3COC[C@]3(C(=O)NCc3ccccn3)C2)ncn1	-14.4%
c1csc(CCNc2nc(-c3ccncc3)nc3c2CCNCC3)c1	-1.817%
Cc1noc(C)c1CNC(=O)C(C)Oc1ccccc1F (centres undefined)	-0.2471%
CCN(CC1CCOC1)S(=O)(=O)Cc1cc(Cl)ccc1OC (centres undefined)	-20.98%

From ChEMBL document CHEMBL3988442, “University of Dundee, Small-Polar-MMV Screening Library” (2021)
